Measured values reported in PubChem BioAssay (NCATS).
Unmarked numbers belong to inactive results. Inconclusive results are not listed. Active and inactive are the calls of the source. Unless noted, calls come from the whole dose curve; as a rule, active = well fitted curve in the direction sought with a large enough effect; inconclusive = small, poorly fitted or top-dose-only effect, or another doubt; inactive = no such curve, though single readings can be large; an effect the other way counts as inactive or inconclusive.

Tests used:
[1] = biological target: Lysosomal acid glucosylceramidase (Homo sapiens) (UniProt P04062); assay: Glucocerebrosidase-p2 (AID 348; in the data active = potency below about 10 µM; note: potency is the fitted concentration of half-maximal effect); conditions: purified GBA, blue fluorogenic substrate, 40 min
Chain of Lysosomal acid glucosylceramidase (Homo sapiens) (P04062 whole entry, looked up): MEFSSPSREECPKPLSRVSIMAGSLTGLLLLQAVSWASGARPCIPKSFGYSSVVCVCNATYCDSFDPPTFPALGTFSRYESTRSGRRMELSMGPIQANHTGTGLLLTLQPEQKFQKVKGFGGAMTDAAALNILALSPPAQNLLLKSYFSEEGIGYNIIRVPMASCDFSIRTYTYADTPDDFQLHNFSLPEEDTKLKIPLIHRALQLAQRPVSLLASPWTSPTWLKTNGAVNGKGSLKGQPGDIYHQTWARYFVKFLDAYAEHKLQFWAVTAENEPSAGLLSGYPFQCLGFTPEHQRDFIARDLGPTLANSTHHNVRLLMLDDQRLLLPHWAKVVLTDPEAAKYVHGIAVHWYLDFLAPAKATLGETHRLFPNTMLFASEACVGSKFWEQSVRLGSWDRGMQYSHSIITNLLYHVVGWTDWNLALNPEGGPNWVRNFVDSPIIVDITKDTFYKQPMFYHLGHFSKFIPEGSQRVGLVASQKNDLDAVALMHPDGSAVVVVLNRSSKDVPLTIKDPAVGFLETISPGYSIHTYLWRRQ
In short: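 Normal human glucocerebrosidase (0.2 nM) with blue fluorogenic substrate (80 uM final) in citrate/phosphate pH 5.9 with 10mM sodium taurocholate, 0.01% tween-20; 40 min RT, NaOH/glycine stop; fluorescence Ex 365/Em 440; AC50 from a titration from 0.6 nM upwards.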

[2] = AP1 Signaling Pathway (AID 357; active = well fitted curve in either direction with a large enough effect, not every such curve was filed as active;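 note: ME-180 reporter cells stimulated with EGF at its EC50 level; % is set by controls: 0 for no effect and ±100 for the full control effect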); conditions: ME-180 AP-1-bla reporter, EGF-induced, beta-lactamase ratio, 5 h; at 7.69 µM (top of the series) unless noted
In short: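 Beta-lactamase reporter under AP-1 response element, ME-180 background. Stimulus: EC50 EGF. Compound exposure 5 h, 37 °C. Detection: CCF4, 2.5 h RT, 460/530 nm. Values: AC50 from titration.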

[3] = biological target: Cytochrome P450 1A2 (Homo sapiens) (UniProt P05177); assay: p450-cyp1a2 (AID 410; calls by dose curve; note: potency is the fitted concentration of half-maximal effect); conditions: recombinant CYP1A2, luciferin-ME demethylation, luminescence; series mostly up to 57 µM
Chain of Cytochrome P450 1A2 (Homo sapiens) (P05177 whole entry, looked up): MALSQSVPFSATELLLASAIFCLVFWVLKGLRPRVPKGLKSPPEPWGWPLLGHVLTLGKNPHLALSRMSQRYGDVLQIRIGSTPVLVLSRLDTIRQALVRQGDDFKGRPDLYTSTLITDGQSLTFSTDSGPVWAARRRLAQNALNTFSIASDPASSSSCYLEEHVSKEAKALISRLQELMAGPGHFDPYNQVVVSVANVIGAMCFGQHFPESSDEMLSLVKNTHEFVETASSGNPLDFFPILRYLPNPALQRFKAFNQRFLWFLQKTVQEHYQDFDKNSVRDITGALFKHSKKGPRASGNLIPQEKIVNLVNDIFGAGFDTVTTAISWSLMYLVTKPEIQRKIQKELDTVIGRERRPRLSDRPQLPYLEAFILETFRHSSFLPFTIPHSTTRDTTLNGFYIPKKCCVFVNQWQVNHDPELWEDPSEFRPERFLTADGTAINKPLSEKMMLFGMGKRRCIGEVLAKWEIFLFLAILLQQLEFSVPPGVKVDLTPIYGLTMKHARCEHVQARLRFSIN
In short: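 Luminescent demethylation readout: Luciferin-ME (100uM, equal to Km) turned over by 20nM CYP1A2 for 60 min at room temperature after NADPH regeneration addition, following 10 min compound preincubation. Normalization used 57 uM furafylline as full inhibition.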

[4] = biological target: Glucocorticoid receptor (Homo sapiens) (UniProt P04150); assay: GR-GFP Redistribution (AID 450;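 active = compounds whose dose series gives a full or clear partial fitted curve of increased nuclear translocation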; note: potency is the fitted concentration of half-maximal effect); conditions: U2OS GR-GFP nuclear translocation, laser cytometry, 2 h
Chain of Glucocorticoid receptor (Homo sapiens) (P04150 whole entry, looked up, the tested form may be a part): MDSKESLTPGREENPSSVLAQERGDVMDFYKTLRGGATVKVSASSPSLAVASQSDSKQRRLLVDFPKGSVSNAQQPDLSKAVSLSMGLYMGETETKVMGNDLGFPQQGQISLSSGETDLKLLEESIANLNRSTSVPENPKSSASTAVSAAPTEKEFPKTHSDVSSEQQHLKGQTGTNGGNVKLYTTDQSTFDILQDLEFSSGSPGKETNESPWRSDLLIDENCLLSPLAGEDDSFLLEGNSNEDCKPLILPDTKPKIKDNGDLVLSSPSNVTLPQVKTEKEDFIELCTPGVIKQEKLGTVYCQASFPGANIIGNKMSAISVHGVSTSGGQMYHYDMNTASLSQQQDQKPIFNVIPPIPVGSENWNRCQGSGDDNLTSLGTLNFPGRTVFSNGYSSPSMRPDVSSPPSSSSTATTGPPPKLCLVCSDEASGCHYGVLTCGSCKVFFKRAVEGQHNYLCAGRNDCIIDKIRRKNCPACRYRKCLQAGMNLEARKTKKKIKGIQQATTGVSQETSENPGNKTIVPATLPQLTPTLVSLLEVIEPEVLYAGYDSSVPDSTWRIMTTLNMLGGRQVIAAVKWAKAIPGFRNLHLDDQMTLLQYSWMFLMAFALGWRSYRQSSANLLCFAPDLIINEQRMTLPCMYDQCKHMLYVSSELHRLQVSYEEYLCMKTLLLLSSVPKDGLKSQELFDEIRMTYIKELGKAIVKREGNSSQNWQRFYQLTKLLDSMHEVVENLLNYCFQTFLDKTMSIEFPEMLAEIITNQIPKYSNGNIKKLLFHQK

[5] = biological target: Glucocorticoid receptor (Homo sapiens) (UniProt P04150); assay: GR-EFC Redistribution (AID 451; calls by dose curve; note: potency is the fitted concentration of half-maximal effect); conditions: CHO-K1 GR-EFC translocation, beta-gal luminescence, 2 h
In short: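 Translocation of GR-ED fusion to nuclear EA restores b-gal, read by luminescence after 1 h room-temperature detection. Engineered CHO-K1 biosensor cells, 1,000/well, exposed 2 h at 37 C to titrations up to 46 uM final.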

[6] = biological target: Cytochrome P450 3A4 (Homo sapiens) (UniProt P08684); assay: qHTS Assay for Activators of Cytochrome P450 3A4 (AID 885); conditions: recombinant CYP3A4, Luciferin-PPXE luminescence, 60 min; series mostly up to 57.1 µM; note: nearly all actives have a fitted effect of over 65% in size; note: potency is the fitted concentration of half-maximal effect
Chain of Cytochrome P450 3A4 (Homo sapiens) (P08684 whole entry, looked up): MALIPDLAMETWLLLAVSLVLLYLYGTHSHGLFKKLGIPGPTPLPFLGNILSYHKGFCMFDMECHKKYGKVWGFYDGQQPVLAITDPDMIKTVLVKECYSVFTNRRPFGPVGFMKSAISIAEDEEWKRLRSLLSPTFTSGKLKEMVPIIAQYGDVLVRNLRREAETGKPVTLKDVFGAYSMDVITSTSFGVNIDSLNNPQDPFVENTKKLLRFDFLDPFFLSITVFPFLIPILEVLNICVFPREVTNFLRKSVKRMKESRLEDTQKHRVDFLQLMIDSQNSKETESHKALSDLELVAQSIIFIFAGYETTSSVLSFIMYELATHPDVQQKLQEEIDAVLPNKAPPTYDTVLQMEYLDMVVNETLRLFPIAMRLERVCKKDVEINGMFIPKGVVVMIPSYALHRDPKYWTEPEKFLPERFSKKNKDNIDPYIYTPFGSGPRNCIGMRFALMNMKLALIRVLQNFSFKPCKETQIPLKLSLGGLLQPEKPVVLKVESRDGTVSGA
In short: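 CYP3A4 activity: Luciferin-PPXE O-dealkylation, 25uM substrate, 200mM KPO4, RT throughout. Read-out is luciferase luminescence; higher values reflect activation.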

[7] = biological target: Dual specificity protein kinase CLK4 (Homo sapiens) (UniProt Q9HAZ1); assay: qHTS Assay for Inhibitors of CDC-like Kinase 4 (Kinase-Glo Assay) (AID 1770); conditions: recombinant Clk4, Kinase-Glo ATP depletion luminescence; series mostly up to 66.7 µM; note: nearly all actives have a fitted effect of over 65% in size; note: potency is the fitted concentration of half-maximal effect
Chain of Dual specificity protein kinase CLK4 (Homo sapiens) (Q9HAZ1 whole entry, looked up): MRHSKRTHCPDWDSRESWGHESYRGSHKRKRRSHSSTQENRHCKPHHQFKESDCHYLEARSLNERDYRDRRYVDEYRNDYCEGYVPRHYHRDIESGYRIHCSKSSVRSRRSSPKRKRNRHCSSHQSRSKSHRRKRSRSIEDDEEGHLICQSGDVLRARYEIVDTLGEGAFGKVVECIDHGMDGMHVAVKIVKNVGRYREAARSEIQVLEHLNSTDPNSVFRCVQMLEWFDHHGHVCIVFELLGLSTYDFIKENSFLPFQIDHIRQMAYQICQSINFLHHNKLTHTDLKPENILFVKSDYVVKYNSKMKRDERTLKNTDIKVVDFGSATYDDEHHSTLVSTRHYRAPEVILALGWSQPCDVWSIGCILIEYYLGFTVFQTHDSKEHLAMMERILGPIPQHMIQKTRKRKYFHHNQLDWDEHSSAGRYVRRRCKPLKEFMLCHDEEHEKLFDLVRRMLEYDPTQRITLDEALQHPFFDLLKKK
In short: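 Luminescent ATP-depletion read-out (Kinase-Glo) after 4.5 h room-temperature reaction of Clk4 (25 nM final) with RS peptide (100 uM) and ATP (1 uM), pH 7.5 Tris buffer with MgCl2 and DTT.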

[8] = biological target: Dual specificity protein kinase CLK4 (Homo sapiens) (UniProt Q9HAZ1); assay: qHTS Assay for Inhibitors of CDC-like Kinase 4 (ADP-Glo Assay) (AID 1771); conditions: recombinant CLK4, ADP-Glo luminescence; series mostly up to 80 µM; note: nearly all actives have a fitted effect of over 70% in size; note: potency is the fitted concentration of half-maximal effect
In short: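 ADP production was read by ADP-Glo luminescence after residual ATP depletion, following 1 h room-temperature reaction of 25 nM Clk4, 1 uM ATP and 100 uM RS peptide with MgCl2, EGTA, DTT and Triton X-100.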

[9] = biological target: Dual specificity protein kinase CLK4 (Homo sapiens) (UniProt Q9HAZ1); assay: qHTS Assay for Inhibitors of CDC-like Kinase 4 (ADP-FP Assay) (AID 1795); conditions: Transcreener ADP fluorescence polarization; series mostly up to 50 µM; note: nearly all actives have a fitted effect of over 60% in size; note: potency is the fitted concentration of half-maximal effect
In short: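 Kinase activity was measured as ADP production using Transcreener orange tracer (4 nM) and ADP antibody (1 ug/mL) fluorescence polarization, with ADP calculated from a calibration curve. The 1 h reaction contained 6.25 nM Clk4, 1 uM ATP and 100 uM RS peptide at pH 7.5 with Mg2+.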

[10] = biological target: Ubiquitin carboxyl-terminal hydrolase 1 (Homo sapiens) (UniProt O94782); assay: Inhibitors of USP1/UAF1: Pilot qHTS (AID 504865); conditions: purified USP1/UAF1, Ub-rhodamine cleavage fluorescence; series mostly up to 54.9 µM;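 note: rhodamine fluorescence freed from ubiquitin-rhodamine substrate followed over time; top concentration of the series differs between compounds; % is set by controls: 0 for no effect and ±100 for the full control effect; nearly all actives have a fitted effect of over 35% in size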
Chain of Ubiquitin carboxyl-terminal hydrolase 1 (Homo sapiens) (O94782 whole entry, looked up): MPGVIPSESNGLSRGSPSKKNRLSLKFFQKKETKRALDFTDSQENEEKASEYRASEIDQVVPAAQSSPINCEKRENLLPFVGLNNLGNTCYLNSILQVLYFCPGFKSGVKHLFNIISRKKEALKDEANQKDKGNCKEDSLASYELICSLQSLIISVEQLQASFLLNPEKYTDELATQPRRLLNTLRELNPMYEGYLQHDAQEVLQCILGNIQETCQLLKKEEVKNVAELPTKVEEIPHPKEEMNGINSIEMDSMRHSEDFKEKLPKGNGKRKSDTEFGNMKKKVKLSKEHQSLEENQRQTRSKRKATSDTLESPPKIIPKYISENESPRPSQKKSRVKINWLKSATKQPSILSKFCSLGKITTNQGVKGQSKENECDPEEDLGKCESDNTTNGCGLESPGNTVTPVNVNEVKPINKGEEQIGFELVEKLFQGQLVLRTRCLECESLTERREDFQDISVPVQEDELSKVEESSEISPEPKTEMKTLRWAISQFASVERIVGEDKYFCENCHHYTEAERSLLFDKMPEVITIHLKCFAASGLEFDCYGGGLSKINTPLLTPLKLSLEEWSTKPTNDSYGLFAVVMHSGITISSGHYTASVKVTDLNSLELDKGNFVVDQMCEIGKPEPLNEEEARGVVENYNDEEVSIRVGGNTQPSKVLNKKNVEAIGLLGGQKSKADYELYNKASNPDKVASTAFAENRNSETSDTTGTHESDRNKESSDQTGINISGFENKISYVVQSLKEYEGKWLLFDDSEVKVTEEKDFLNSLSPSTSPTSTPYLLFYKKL
In short: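 Deubiquitinase activity followed as kinetic rhodamine fluorescence release from 150 nM Ub-Rho. 1 nM USP1/UAF1 with compound, after 15 min room-temperature preincubation, in HEPES pH 7.8 buffer containing TCEP, EDTA, BSA and Tween-20.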

[11] = Primary qHTS for small molecule stabilizers of the endoplasmic reticulum resident proteome: Secreted ER Calcium Modulated Protein (SERCaMP) assay (AID 1508630); conditions: SH-SY5Y GLuc-SERCaMP (Gaussia luciferase released on ER calcium loss) secretion, thapsigargin, luminescence; series mostly up to 38.4 µM; note: % is set by controls: 0 for no effect and ±100 for the full control effect
In short: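 The SH-SY5Y reporter protocol was run at 3 concentrations up to 38.3 uM (primary) or 11 concentrations (follow-up): 16 h compound, 100 nM thapsigargin for 4 h, then extracellular luciferase luminescence.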

[12] = NFAT Signaling Pathway (AID 444; active = well fitted curve in either direction with a large enough effect, not every such curve was filed as active;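 note: carbachol stimulus at about its EC50 of 1 µM final; % is set by controls: 0 for no effect and ±100 for the full control effect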); conditions: Jurkat NFAT-bla M1, carbachol, beta-lactamase ratio, 5 h; at 7.69 µM (top of the series) unless noted
In short: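 Read-out: CCF4 FRET ratio (460 nm/530 nm) after 1 h RT dye loading, used for %activity and AC50 from titration series. Cells: Jurkat NFAT-β-lactamase/M1 line, treated with compound plus 1 uM carbachol for 5 h, 37 °C.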

[13] = Stat Signaling Pathway (AID 446; active = well fitted curve in either direction with a large enough effect, not every such curve was filed as active;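 note: ME-180 cervical cancer cells given 40 pM IL-6 alongside compound; SIE-controlled beta-lactamase reporter measured as 460/530 nm FRET emission ratio; % is set by controls: 0 for no effect and ±100 for the full control effect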); conditions: ME-180 (cervical carcinoma) SIE beta-lactamase reporter, IL-6 stimulated, 5 h; at 7.69 µM (top of the series) unless noted
In short: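 Compound effects on IL-6-induced STAT reporter activity were measured in ME-180 cells. After overnight culture, cells were co-treated with 40 pM IL-6 for 5 hrs before beta-lactamase substrate loading at room temperature.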

[14] = biological target: Mitogen-activated protein kinase 10 (Mus musculus) (UniProt Q61831); assay: JNK3 AlphaScreen Assay (AID 530; active = well fitted curve in either direction with a large enough effect, not every such curve was filed as active); conditions: JNK3 lysate, c-Jun phosphorylation; series mostly up to 57.1 µM
In short: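 qHTS titrations with 15 min compound pre-incubation before adding ATP (10 uM final). Read-out: AlphaScreen of Ser73-phosphorylated biotin-GST-cJun using HepG2 lysate JNK3 activated by IL-1β and TNFα.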

[15] = biological target: Cytochrome P450 3A4 (Homo sapiens) (UniProt P08684); assay: qHTS Assay for Inhibitors and Substrates of Cytochrome P450 3A4 (AID 884); conditions: recombinant CYP3A4, Luciferin-PPXE luminescence; series mostly up to 57.1 µM; note: potency is the fitted concentration of half-maximal effect; nearly all actives have a fitted effect of over 50% in size
In short: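 Luminescent readout of luciferin produced by CYP3A4 (20 nM) dealkylation of Luciferin-PPXE, 25 uM (its KM). NADPH-driven reaction ran 60 min at RT after 10 min compound preincubation; data scaled to 57 uM ketoconazole as 100% inhibition.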

[16] = biological target: Cytochrome P450 2C19 (Homo sapiens) (UniProt P33261); assay: qHTS Assay for Inhibitors and Substrates of Cytochrome P450 2C19 (AID 899); conditions: recombinant CYP2C19, luciferin-H EGE luminescence; series mostly up to 57.1 µM; note: potency is the fitted concentration of half-maximal effect; nearly all actives have a fitted effect of over 60% in size
Chain of Cytochrome P450 2C19 (Homo sapiens) (P33261 whole entry, looked up): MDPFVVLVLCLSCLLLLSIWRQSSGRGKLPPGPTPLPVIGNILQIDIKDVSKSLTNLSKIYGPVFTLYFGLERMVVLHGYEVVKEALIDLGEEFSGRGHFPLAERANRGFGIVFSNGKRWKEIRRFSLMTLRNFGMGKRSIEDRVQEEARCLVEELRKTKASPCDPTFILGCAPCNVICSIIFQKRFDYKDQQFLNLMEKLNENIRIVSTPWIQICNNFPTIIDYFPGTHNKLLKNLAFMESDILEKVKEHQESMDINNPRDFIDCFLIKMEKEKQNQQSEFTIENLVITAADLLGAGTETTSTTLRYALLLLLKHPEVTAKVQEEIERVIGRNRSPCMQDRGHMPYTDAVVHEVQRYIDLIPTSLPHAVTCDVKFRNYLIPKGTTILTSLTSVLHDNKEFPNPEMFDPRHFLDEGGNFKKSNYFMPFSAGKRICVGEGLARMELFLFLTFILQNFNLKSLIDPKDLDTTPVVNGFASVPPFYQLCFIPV
In short: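 5nM enzyme + 10uM Luciferin-H EGE (=KM), 50mM KPO4; cpd pin-transferred, 10 min 37C; NADPH regen, 60 min 37C; stopped w/ luciferin detection reagent, 20 min; luminescence. Normalized to 57uM ketoconazole (AC100).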

[17] = biological target: 3',5'-cyclic-AMP phosphodiesterase 4B (Homo sapiens) (UniProt Q07343); assay: qHTS Assay for Inhibitors of PDE-IV (AID 607; active = well fitted activation curve with a large enough effect in the main read-out, with a control signal flat, not every such curve was filed as active; note: % of control where 0% means no effect); conditions: HEK293 ACTOne CNG channel cells, membrane potential fluorescence; series mostly up to 22.9 µM
Chain of 3',5'-cyclic-AMP phosphodiesterase 4B (Homo sapiens) (Q07343 whole entry, looked up): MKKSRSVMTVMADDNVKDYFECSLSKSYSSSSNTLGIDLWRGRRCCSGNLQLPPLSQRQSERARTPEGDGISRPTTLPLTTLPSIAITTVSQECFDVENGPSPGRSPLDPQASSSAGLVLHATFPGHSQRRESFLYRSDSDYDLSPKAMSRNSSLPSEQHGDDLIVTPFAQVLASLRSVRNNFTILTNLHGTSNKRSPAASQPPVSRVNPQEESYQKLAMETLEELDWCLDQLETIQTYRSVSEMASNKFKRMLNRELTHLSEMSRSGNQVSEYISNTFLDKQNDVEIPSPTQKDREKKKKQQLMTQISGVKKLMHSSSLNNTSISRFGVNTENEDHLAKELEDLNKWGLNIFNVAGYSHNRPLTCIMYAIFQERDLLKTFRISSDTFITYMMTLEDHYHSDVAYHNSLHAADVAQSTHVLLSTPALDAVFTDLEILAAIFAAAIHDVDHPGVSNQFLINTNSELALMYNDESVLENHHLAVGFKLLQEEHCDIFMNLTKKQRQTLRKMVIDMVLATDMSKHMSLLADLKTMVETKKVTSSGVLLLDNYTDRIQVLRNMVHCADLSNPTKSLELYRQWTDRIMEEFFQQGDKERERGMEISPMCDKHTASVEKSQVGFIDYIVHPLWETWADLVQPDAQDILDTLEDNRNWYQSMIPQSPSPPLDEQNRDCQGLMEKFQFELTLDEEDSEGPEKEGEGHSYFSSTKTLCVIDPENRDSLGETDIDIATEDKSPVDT
In short: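 ACTOne HEK293 cells carry a modified cAMP-gated CNG channel and express endogenous PDE4; plated 1000 cells/well, compounds up to 22.9 uM final. Membrane-potential dye fluorescence (ex 535/em 590) was read; parental cells received 10 uM forskolin + 100 uM RO 20-1724.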

Row | SMILES | Potency [1] | activity change, negative = inhibition [2] | Potency [3] | Potency [4] | Potency [5] | Potency [6] | Potency [7] | Potency [8] | Potency [9] | Potency [10] | outcome [11] | activity change, negative = inhibition [12] | activity, negative = inhibition [13] | Potency [14] | Potency [15] | Potency [16] | Potency [17]
1 | COc1ccc(-c2nc3cnc(N(C)C)nc3n(Cc3cccs3)c2=O)cc1 | > 11.4 µM | 17.1% | 1.58 µM (active) | > 9.22 µM | > 46 µM | inactive | inactive | inactive | inactive | inactive | inactive |  |  |  |  |  | 
2 | N#CCCn1c(=O)c(-c2ccccc2)nc2cnc(Nc3ccccc3)nc21 | > 11.4 µM | -19.8% | 0.794 µM (active) |  |  |  | inactive | inactive | inactive | inactive | inactive | -16.9% | -23.1% | inactive |  |  | 
3 | N#Cc1ccccc1-c1ccc2ncnc(NC3CC3)c2c1 | > 11.4 µM | -12.1% | 0.1 µM (active) | > 46 µM | > 46 µM | inactive | 6.31 µM (active) | 5.62 µM (active) | 7.08 µM (active) | inactive | inactive | 21.2% |  | inactive | 2 µM (active) |  | 
4 | O=c1c(-c2ccccc2)nc2cncnc2n1-c1ccccc1 | > 11.4 µM | -10.5% |  | > 9.22 µM | > 46 µM |  | inactive | inactive | inactive | inactive | inactive | 2.09% | 0.883% | inactive |  |  | 
5 | COc1ccc(CNc2nc(-c3c(C)noc3C)nc3ccccc23)c(OC)c1 | > 2.29 µM | 5.92% | 0.794 µM (active) | > 46 µM | > 46 µM | inactive | inactive | inactive | inactive |  | inactive |  |  | inactive | 2.51 µM (active) | 3.16 µM (active) | 
6 | O=c1c(-c2ccc(Cl)cc2)nc2cnc(N3CCOCC3)nc2n1CCc1ccccc1 | > 11.4 µM | 87.9% [activator] (active) | 2 µM (active) | > 9.22 µM | > 46 µM | 15.8 µM (active) | inactive | inactive | inactive | inactive | inactive | 112% [activator] (active) |  | inactive |  |  | inactive
7 | CN(C)c1ncc2nc(-c3cccc(C#N)c3)c(=O)n(C[C@H]3CCCO3)c2n1 | > 11.4 µM | -22.3% | 3.16 µM (active) | > 9.22 µM | > 46 µM |  | inactive | inactive | inactive | inactive | inactive |  | 1.32% | inactive |  |  | inactive
